The values that follow come from the supplement of paper PMC6555819.

The subject of the first assay is LXRa:RXRa (NR concentration 270 nM, RXRa partner concentration 90 nM). In words: PBM binding z-score (relative to random genomic background probes); higher = stronger binding; sequences stand for … in GC…GCGATTGACAGCGTAGAATGAAGG
In a few lines:
(§1)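 Custom Agilent 4×180K protein-binding microarrays carried double-stranded probes. Their 34-nt variable regions held direct-repeat seeds, single-nucleotide variants, half-site ablations and random human genomic background sequences. Arrays were incubated 1 h with ligand-free nuclear receptor dimers in PBS pH 7.4, 2% milk, 0.02% Triton X-100, 1 mM DTT, 0.2 mg/mL BSA and 0.4 mg/ml salmon testes DNA. Antibodies against each partner (one per run) detected binding, and scanned fluorescence was regression-normalized. Binding z-scores use random background probes as reference.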
With CCTAGCAGGCCAATCTGGGTGACTCAAGGCTTGA, the PBM binding z-score is -0.53.
The sequence CGAACTAGGTCAGAACTGGACAGTGAAGGATGAT yielded a PBM binding z-score of 0.375.
On the same count and under the same terms, the result for GGAACGAGGGCATTCGAGTTGATGGCATGGCGAT reads 1.27; that for TCAGACAGGTGAAGGTAACTCCGGTACGCAGTCG, 2.08.
The same measure, in the same setting: to CGTCCCAGGTCAATGCTAGGTCAGTGAAAGCATT belongs 4.18; to TCATATAGGTAAACAGGTGGAAGTCCGTAAGTTA, 0.64; to CCAGACAGGTGAAAGGTAACCCAGTCTGGTACGC, 0.713.
The sequence CTACCAAGCTGAACAAGGTCGTTGATTACTATTC yielded a PBM binding z-score of 0.731.
The same measure, in the same setting: to GGAACGAGGGCGTTCGAGTTGATAGCATGGCGAT belongs -0.232.
Take CAGCCTAGGTCTGGGCCAGTATAGGAGGAACGTT: the PBM binding z-score was -0.864.
Still for that read-out and setting: to GGAGACAGGTGAAACGCAGGTAACTCAGGGTGGC belongs 0.224; to TAGCCTAGGTCATGGGCCGGTATACCACGCGAAC, 3.42.
On the same count and under the same terms, to CAAACTCGGTCACAGAGGTCAAAGTCCGTGCGTA belongs 6.29; to CCTACTGCGCCACGAAAGGTCATTGATTCAGTGA, 5.05.
For GCGTACGGGTCAAAGGTTATAGCATGAATAGAAT, the PBM binding z-score was 5.75.
The sequence CCATACGGGTCACGAGGTTATAGCACGACGAGCG displayed a PBM binding z-score of 4.32.
Still for that read-out and setting: to TCATATAGGTAAATGCTAGGTGAAATTCCGATCT belongs 0.522; to CGAACGAGGGGATGAGTTGATAGCAAATGCCGAT, -0.222.
Sequence GCATATAGGTGATACAAGGTGAAAGTCCGATTGT yielded a PBM binding z-score of 0.421.
Same read-out and setting: the result for CCGACTGCGGCAAAGGTTACCATACTCAGTACGA reads 1.26; that for ACTATTAGTTGTGACGAGGGCAACCGATAGGTTG, -0.0626; that for TCGAGTAGGTTACCAATGGGGCATTCCGCTTTCT, 1.46.
The same measure, in the same setting: the result for CGAACTAGGTCCTCCAGGACAGTGAATACATTGA reads -0.319; that for TCAAGTAGGTTACCAATGGGGCATTCAGCTTTCT, 1.6.
Still for that read-out and setting: the result for GCTGTTAGGTCAACTGATGGTCAGCTAAAGCTCG reads 3.67; that for TCATATAGGTAAACAGGTGCAAGTCCGTAAGTTA, 1; that for TCTTGTAGATCAATAGAGGATAAGAAAGTGCGCT, 0.33.
TTACCAGGGTGAAGGTCGTTGATCCCTCTGTAGA yielded a PBM binding z-score of 1.73.
The sequence GCTAGCAGGCCATTTTGGTCACTCAATGACGGGC gave a PBM binding z-score of -0.754.
Same read-out and setting: the result for CGTCCAAGGTCAATGCTAGGTCAGTGTAAGCATT reads 5.59.
As for TATACAGCGTCAAAGGCCAGAGTACGAATGTCGA, the PBM binding z-score was -0.473.
On the same count and under the same terms, the result for ATCTCGAGGTAAAGTTCAGTGAAAGATCGATAGA reads 1.92.
On the same count and under the same terms, to CATACAGGGTCAGCTAGGCCAGTGTAGGGACGGC belongs 2.82; to ATATGTAGGTTATCGCGTCATTCAGTTTGCGCAT, 1.01.
In the case of CCGACTGGGGTAAAGGTTACCATACTCAGTACGA, the PBM binding z-score turned out to be 1.37.
Consider TAGCCTAGGTCATGCGGGCCAGGATAGTGTCGGC, for which the PBM binding z-score stood at 2.96.
Same read-out and setting: the result for CCTAGTAGGTCAAGGTCACACACGCTATAGGTAC reads 5.5; that for TCGAGTAGGTTACCATTGGGGCATTCAGCTTTCT, 1.68.
Still for that read-out and setting: to TTACCAAGGTGGGCTGAGGTCGTTGATCCAACTC belongs 0.463.
With AGAATGACGTTATACGTAGATCAGGGAAGAAAGT, the PBM binding z-score is -0.685.

The next assay has as its system LXRa homodimer (NR concentration 270 nM). Described as above. In a few lines:
as §1
In turn, CCTAGCAGGCCAATCTGGGTGACTCAAGGCTTGA yielded a PBM binding z-score of -0.891.
On the same count and under the same terms, to CGAACTAGGTCAGAACTGGACAGTGAAGGATGAT belongs -0.326; to GGAACGAGGGCATTCGAGTTGATGGCATGGCGAT, -0.635; to TCAGACAGGTGAAGGTAACTCCGGTACGCAGTCG, -0.352.
On to CGTCCCAGGTCAATGCTAGGTCAGTGAAAGCATT, for which the PBM binding z-score came out at 2.32.
Same read-out and setting: the result for TCATATAGGTAAACAGGTGGAAGTCCGTAAGTTA reads 0.229; that for CCAGACAGGTGAAAGGTAACCCAGTCTGGTACGC, -0.512; that for CTACCAAGCTGAACAAGGTCGTTGATTACTATTC, 0.686.
GGAACGAGGGCGTTCGAGTTGATAGCATGGCGAT yielded a PBM binding z-score of -0.938.
CAGCCTAGGTCTGGGCCAGTATAGGAGGAACGTT gave a PBM binding z-score of -0.89.
On the same count and under the same terms, the result for GGAGACAGGTGAAACGCAGGTAACTCAGGGTGGC reads -0.296; that for TAGCCTAGGTCATGGGCCGGTATACCACGCGAAC, 0.261; that for CAAACTCGGTCACAGAGGTCAAAGTCCGTGCGTA, 7.24.
Take CCTACTGCGCCACGAAAGGTCATTGATTCAGTGA: the PBM binding z-score stood at 5.64.
In the case of GCGTACGGGTCAAAGGTTATAGCATGAATAGAAT, the PBM binding z-score was 0.516.
Consider CCATACGGGTCACGAGGTTATAGCACGACGAGCG, for which the PBM binding z-score was 0.528.
The sequence TCATATAGGTAAATGCTAGGTGAAATTCCGATCT showed a PBM binding z-score of -0.0474.
With CGAACGAGGGGATGAGTTGATAGCAAATGCCGAT, the PBM binding z-score was -0.351.
Same read-out and setting: to GCATATAGGTGATACAAGGTGAAAGTCCGATTGT belongs -0.185; to CCGACTGCGGCAAAGGTTACCATACTCAGTACGA, 0.087.
The same measure, in the same setting: to ACTATTAGTTGTGACGAGGGCAACCGATAGGTTG belongs -0.0175; to TCGAGTAGGTTACCAATGGGGCATTCCGCTTTCT, -0.855; to CGAACTAGGTCCTCCAGGACAGTGAATACATTGA, -0.274.
TCAAGTAGGTTACCAATGGGGCATTCAGCTTTCT came in with a PBM binding z-score of -0.145.
The same measure, in the same setting: the result for GCTGTTAGGTCAACTGATGGTCAGCTAAAGCTCG reads 0.551.
Sequence TCATATAGGTAAACAGGTGCAAGTCCGTAAGTTA showed a PBM binding z-score of 0.433.
Turning to TCTTGTAGATCAATAGAGGATAAGAAAGTGCGCT, the PBM binding z-score is -0.0873.
Turning to TTACCAGGGTGAAGGTCGTTGATCCCTCTGTAGA, the PBM binding z-score is -0.022.
Regarding GCTAGCAGGCCATTTTGGTCACTCAATGACGGGC, the PBM binding z-score is -1.03.
On the same count and under the same terms, to CGTCCAAGGTCAATGCTAGGTCAGTGTAAGCATT belongs 2.58; to TATACAGCGTCAAAGGCCAGAGTACGAATGTCGA, -0.358.
In turn, ATCTCGAGGTAAAGTTCAGTGAAAGATCGATAGA displayed a PBM binding z-score of 1.04.
CATACAGGGTCAGCTAGGCCAGTGTAGGGACGGC: the PBM binding z-score was -0.158.
Turning to ATATGTAGGTTATCGCGTCATTCAGTTTGCGCAT, the PBM binding z-score was 0.372.
On the same count and under the same terms, to CCGACTGGGGTAAAGGTTACCATACTCAGTACGA belongs -0.204.
TAGCCTAGGTCATGCGGGCCAGGATAGTGTCGGC had a PBM binding z-score of 0.218.
On the same count and under the same terms, to CCTAGTAGGTCAAGGTCACACACGCTATAGGTAC belongs 2.71; to TCGAGTAGGTTACCATTGGGGCATTCAGCTTTCT, -0.373.
For the sequence TTACCAAGGTGGGCTGAGGTCGTTGATCCAACTC, the PBM binding z-score is -0.083.
The same measure, in the same setting: to AGAATGACGTTATACGTAGATCAGGGAAGAAAGT belongs -0.265.
